In the supplement of paper PMC11172423:

Each compound was assayed on Madurella mycetomatis MM55 (assay: growth relative to untreated control; higher = less inhibition, active = 20 or less). Settings: 100 µM.
Summary of the method: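 Hyphal fragments of M. mycetomatis MM55 or F. senegalensis CBS197.79 were suspended in colourless RPMI 1640 with L-glutamine and MOPS at 68–72% transmission at 660 nm. They were exposed in 96-well plates to compound at 100 or 25 µM for 7 days at 37 °C. Viability was read with MTS (2 h, 490 nm) or resazurin (600 nm). Growth is metabolic activity relative to the untreated growth control, both corrected with a medium-plus-dye blank.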
In the case of `N#C/C(C(=O)c1ccccc1Cl)=C1\NC(c2ccccc2)=CS1`, the growth is reported as 45.4% (inactive).
For `CC(C)Nc1ncc2nc(Nc3cc(C(F)(F)F)cc(C(F)(F)F)c3)n(C3CCNCC3)c2n1`, the growth was 64.5% (inactive).
In the case of `CC(CN1c2ccccc2Sc2ccccc21)N(C)C` (stereo unspecified), the growth is reported as 3.58% (active).
In the case of `CC1(C)CCC(CO)(NC(=O)c2cc3c(F)cc(F)cc3[nH]2)CC1`, the growth is reported as 6.07% (active).
In the case of `CCOc1ccc(-c2nc(NC(=O)Cc3cccc(OC)c3)sc2C)cc1`, the growth is reported as 83.1% (inactive).
For `O=c1[nH]c2ccccc2n1CCCN1CCN(C(c2ccccc2)c2ccccc2)CC1`, the growth was 5.01% (active).
`Clc1cccc2cnsc12` was tested, and the growth was 68.5% (inactive).
In the case of `CN1CCC(N2CCC(NC(=O)c3cc4c(F)cccc4s3)CC2)CC1`, the growth is reported as 46.6% (inactive).
For `CCOc1ccc(Cc2nccc3cc(OCC)c(OCC)cc23)cc1OCC`, the growth was 83% (inactive).
For `Cc1nc2ccccc2n1Cc1ccc(Cl)cc1`, the growth was 5.04% (active).
In the case of `CNC(=O)c1cc(Oc2ccc(NC(=O)Nc3ccc(Cl)c(C(F)(F)F)c3)cc2)ccn1`, the growth is reported as 35.1% (inactive).
For `CC(C)(C)Cn1c(N)nc2ccc(-c3[nH]c(C(C)(C)C)nc3-c3ccc(F)cc3)nc21`, the growth was 3.85% (active).
For `COc1ccc(Cl)cc1-c1nc(C(=O)NCCN2CCCCC2)c(C(C)C)s1`, the growth was 6.6% (active).
With `O=C(c1ccc(Nc2nccc(-c3cc(Cl)cc(C(F)(F)F)c3)n2)cc1)N1CC2(COC2)C1` the growth was 50.6% (inactive).
With `CC(C)Nc1cccnc1N1CCN(C(=O)c2cc3cc(NS(C)(=O)=O)ccc3[nH]2)CC1` the growth was 96.3% (inactive).
For `Cn1c(O)nnc1Cn1ccc(C(F)(F)F)c(Oc2cc(Cl)cc(C#N)c2)c1=O`, the growth was 90.8% (inactive).
`O=C(Nc1ncccc1O)c1ccc(S(=O)(=O)NCCc2cccs2)cc1` was tested, and the growth was 70.6% (inactive).
With `CCCCN(CCCC)CCC(O)c1cc2c(Cl)cc(Cl)cc2c2cc(C(F)(F)F)ccc12` (stereo unspecified) the growth was 77.3% (inactive).
For `O=C(Nc1ncc([N+](=O)[O-])s1)c1ccccc1O`, the growth was 91.8% (inactive).
With `C[C@]1(c2nc3c(C(N)=O)cccc3[nH]2)CCCN1` the growth was 87.6% (inactive).
In the case of `CC(C)N1CCN(c2ccc(OC[C@H]3CO[C@](Cn4cncn4)(c4ccc(Cl)cc4Cl)O3)cc2)CC1`, the growth is reported as 2.95% (active).
In the case of `CN[C@@H]1[C@H](O)[C@H](NC)[C@H]2O[C@@]3(O)C(=O)C[C@@H](C)O[C@H]3O[C@@H]2[C@H]1O`, the growth is reported as 71.3% (inactive).
With `O=C1NCCN1CCN1CCC(c2cn(-c3ccc(F)cc3)c3ccc(Cl)cc23)CC1` the growth was 4.92% (active).
In the case of `Cc1nn(-c2cccc(Cl)c2)c2c1C(C(=O)c1ccc3c(c1)OCO3)CC(=O)N2` (stereo unspecified), the growth is reported as 88.3% (inactive).
With `CCn1cnc2c(N3CCCC(c4ccncc4)C3)ncnc21` (stereo unspecified) the growth was 62.5% (inactive).
For `FC(F)(F)c1ccnc(Nc2cn3cc(-c4ccc(N5CCOCC5)nc4)ccc3n2)n1`, the growth was 132% (inactive).
For `Cn1cc(CN2CCc3c(c(C(=O)NCc4nccs4)nn3Cc3ccccc3)C2)c2ccccc21`, the growth was 32.5% (inactive).
For `Cc1cc(C(=O)N2CCOc3c(cc(-c4csc5ccccc45)cc3OCCc3ccccn3)C2)n(C)n1`, the growth was 87.7% (inactive).
In the case of `CN(C)CCCN1c2ccccc2Sc2ccc(Cl)cc21`, the growth is reported as 3.82% (active).
In the case of `O=C(Nc1cccc(Cl)c1)c1ccnc(N2CCC(N3CCCC3)CC2)c1`, the growth is reported as 5.81% (active).
With `c1ccc(Nc2cc(Nc3cc(-c4ccccc4)[nH]n3)nc3ccnn23)cc1` the growth was 10.5% (active).
With `CCN1CCN(Cc2ccc(-c3cc4c(N[C@H](C)c5ccccc5)[nH]cnc-4n3)cc2)CC1` the growth was 46.8% (inactive).
For `CC(C)C[C@H](NC(=O)[C@H](Cc1ccccc1)NC(=O)c1cnccn1)B(O)O`, the growth was 85.1% (inactive).
With `Cc1nn(C)c(Oc2ccccc2)c1C=NOCc1ccc(C(=O)OC(C)(C)C)cc1` the growth was 102% (inactive).
`CN(C)CCCN1C(=O)c2[nH]nc(-c3ccc(Cl)cc3O)c2C1c1ccc(Cl)cc1` (stereo unspecified) was tested, and the growth was 6.84% (active).
In the case of `CC(=O)Nc1ccc(NC(=O)c2cc(-c3ccc(C)cc3O)n[nH]2)cc1`, the growth is reported as 82.5% (inactive).
